Growth data for 35 compounds are collected here from PubChem BioAssay (NCI).

Molecules are shown by their SMILES. This is part of a sample that, as a whole, favours compounds with a hit. Of some 83,000 tested, about 20% had one in any assay.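 Activity criterion: percent growth below 10, measured after cells in 96-well plates were exposed to a single compound concentration for 48 hours.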 Unmarked numbers belong to inactive results. Calls of active or inactive are those of the source.

This test relates to HL-60(TB) leukemia. Kind of test: NCI-60 one-dose screen, 48 h (100 = growth as untreated, 0 = no growth, -100 = all killed). As to conditions: 10 µM unless noted.
On to `CCCCCCCCCC(=O)Oc1ccc(/C(=C(/C)Cc2cccc(OC)c2)c2ccc(OCCN(C)C)cc2)cc1`, for which the growth is 112%.
With `CCOc1ccc(N=C(C)Nc2ccc(OCC)cc2)cc1` the figure was 76.4%; with `CCCCCCCC(=O)SCC/C=C/[C@@H]1CC(=O)NCc2nc(co2)C2=N[C@@](C)(CS2)C(=O)N[C@@H](C(C)C)C(=O)O1`, 8.71% (active); with `COc1ccc(-c2noc(C(=O)O)c2-c2cc(OC)c(OC)c(OC)c2)cc1`, -38.5% (active).
With `O=C(NCCN1CCCCC1)n1cc(-c2ccncc2)c(-c2ccc(Cl)c(O)c2)n1`, the growth was 71.1%.
For `Oc1ccccc1C=NCC1CCC(CN=Cc2ccccc2O)CC1` (stereo not given), the growth was 123%.
On to `Cn1cc(-c2[nH]c3cc(NC(=O)[C@H](N)C4CCCCC4)cc4c3c2C=NNC4=O)cn1`, for which the growth was -55.8% (active).
With `COc1cc(C2CC(c3ccc(Nc4nc(Nc5ccc(F)cc5)nc(Nc5ccc(Cl)cc5)n4)cc3)=NN2C(C)=O)cc(OC)c1OC` (stereo not given) the figure was 35.2%; with `O=[N+]([O-])c1cc2c(cc1Br)C1C(C3C2C(Cl)(Cl)C(Cl)=C(Cl)C3(Cl)Cl)C(Cl)(Cl)C(Cl)=C(Cl)C1(Cl)Cl` (stereo not given), 110%.
On to `C=C(C)[C@@H]1CC[C@]2(C(=O)OCCOCCOCC[P+](c3ccccc3)(c3ccccc3)c3ccccc3)CC[C@]3(C)[C@H](CC[C@@H]4[C@@]5(C)CC[C@H](C)C(C)(C)[C@@H]5CC[C@]43C)[C@@H]12`, for which the growth was -72.5% (active).
For the compound `C=C[C@@H]1CCC/C=C/[C@@H]2C[C@H](O)C[C@H]2[C@H](O)/C=C/C(=O)O1`, the growth is 8.25% (active).
For the compound `CCC(CC(C)C)Nc1ccc(NC(CC)CC(C)C)cc1` (stereo not given), the growth was 35.3%.
Regarding `COc1cc(NC(=O)CSc2nc3ccc(Cl)cc3c(=O)n2-c2ccc(F)cc2)cc(OC)c1OC`, the growth was 106%.
With `Fc1ccc(NC(=S)c2ccccc2)cc1` the figure was 102%; with `O=C1Nc2ccccc2/C1=C\c1c[nH]c2ccc(Br)cc12`, 73.1%; with `Cc1ccc(C(=O)c2oc3ccc4c(C)cc(=O)oc4c3c2C)cc1`, 7.9% (active).
For `COc1cc2c(cc1OCCCN1Cc3ccc(OCCCCC(=O)N4CCC(CCN5CCCC5)CC4)cc3C1)N=C(N)C21CCCC1`, the growth was 84.9%.
With `Cn1cnc([N+](=O)[O-])c1N1c2ccncc2Sc2ccncc21` the figure was 87.5%; with `CCCCCCCCCCCCCCCCCC1=NCCN1C(=O)OCCO`, 35.5%; with `N#Cc1c(-c2ccccc2)[nH]c2ncc(-c3ccccc3)n2c1=O`, 97.1%.
The same measure for `O=C(O)CCCCCNC(=O)OCc1ccccc1`: 103%; for `COc1cc(C)cc2oc3oc(=O)c(-c4csc(-c5cc6ccccc6oc5=O)n4)cc3c(=O)c12`: 115%.
With `COc1ccc(/C(=C2\O[C@@H]([C@H]3COC(C)(C)O3)[C@H]3OC(C)(C)O[C@@H]23)c2cc(OC)c(OC)c(OC)c2)cc1O` the figure was 20.7%; with `NC(=O)c1nc2c([nH]c1=O)CCCC2`, 101%.
On to `COc1cc(-c2c(C#N)c(N)n3c(nc4ccccc43)c2C#N)cc(Br)c1OC`, for which the growth was 62.9%.
Turning to `O=[N+]([O-])c1ccc2[nH]c3nccc(NCc4cccc(Cl)c4)c3c2c1`, the growth was 82.9%.
The same measure for `O=S(=O)(NCCCNc1nccc(-c2c(-c3cccc(F)c3)nc3occn23)n1)c1ccc(F)cc1`: 5.83% (active).
Regarding `Cc1ccc(C2SCC(=O)N2NC(=O)c2[nH]c3ccc(F)cc3c2-c2ccccc2)cc1` (stereo not given), the growth is 78.6%.
The same measure for `CC1=C(C(=O)/C=C/c2c[nH]c3ccccc23)C(c2ccccc2)NC(=S)N1` (stereo not given): 99.5%; for `Cn1nc(C(F)(F)F)c(-c2ccc(Cl)c(C(F)(F)F)c2)c1-c1ccc(OCc2ccc(Cl)cc2)cc1O`: 9.3% (active); for `CC1=Nc2cnc(Nc3ccc(N4CCCCC4)cc3)nc2Nc2ccccc21`: 28.1%.
On to `CC(=O)Oc1ccccc1C(=O)/C=C/c1cccc([N+](=O)[O-])c1`, for which the growth is 17.3%.
As for `COc1ccc(C2C3CCc4ccccc4C3=NN2C(=O)c2cc(OC)c(OC)c(OC)c2)cc1O` (stereo not given), the growth is 84.7%.
Take `C=C(COC(C)=O)[C@H]1CC/C(C)=C/CC/C(C)=C/CC[C@@]2(C)O[C@H]2C1`: the growth is 103%.
The same measure for `CCNC(=O)Oc1ccc(/C(=C(/C)Cc2ccc(OC)cc2)c2ccc(OCCN3CCCCCC3)cc2)cc1`: 38.1%.
